Drawing on PubChem BioAssay (Tox21), this text covers Potency for 35 compounds.

Records with an inconclusive call do not appear. A call without a number means that no potency is given here. Activity calls are given as the source filed them. Unless noted, the call rests on the fitted dose curve.

The first assay is described as follows: qHTS assay for small molecule agonists of the p53 signaling pathway (AID 651631). Further: nearly all actives have a fitted effect of over 15% in size. As to conditions: HCT-116 p53RE-bla reporter, beta-lactamase FRET ratio, 16 h; series mostly up to 73.3 µM. A digest of the protocol: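 Beta-lactamase reporter activity under p53 response elements was quantified in HCT-116 cells by FRET fluorescence, following 16 h incubation with test compounds at 37 °C and 2 h substrate development at room temperature.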
As for `CCCCCCCCCCCl`, the Potency entry is “inactive”.

Turning to `CCC(C)OC(=O)N1CCCCC1CCO` (stereo unspecified), the Potency entry is “inactive”.

On to `CO`, for which the Potency result was “inactive”.

Regarding `CCCCc1ccc2cccc(S(=O)(=O)O)c2c1`, the Potency result is “inactive”.

As to `N#CC1(O)CCCCC1`, the Potency result is “inactive”.

In the case of `CCCCN(CCO)CCO`, the Potency result is “inactive”.

Regarding `CCCOCC(C)OCC(C)O` (stereo unspecified), the Potency entry was “inactive”.

`CCC(C(=O)NC(N)=O)c1ccccc1` (stereo unspecified): the Potency result is “inactive”.

Regarding `c1ccc(SCCSc2ccccc2)cc1`, the Potency result was “inactive”.

On to `CC(=O)OC(C)(C)C`, for which the Potency entry is “inactive”.

Turning to `CC(=O)NC(Cc1ccccc1)C(=O)O` (stereo unspecified), the Potency entry was “inactive”.

Consider `COc1cccc(OC)c1`, for which the Potency entry is “inactive”.

`CCn1cc(C(=O)O)c(=O)c2cc(F)c(N3CCN(C)CC3)cc21`: the Potency entry is “inactive”.

Take `C[C@H](O)C(=O)Nc1c(I)c(C(=O)NC(CO)CO)c(I)c(C(=O)NC(CO)CO)c1I`: the Potency result is “inactive”.

Turning to `NS(=O)(=O)c1cc2c(cc1C(F)(F)F)NC(Cc1ccccc1)NS2(=O)=O` (stereo unspecified), the Potency entry was “inactive”.

With `COc1cccc(Br)c1`, the Potency result is “inactive”.

For `Fc1ccccc1-c1ccccc1`, the Potency result is “inactive”.

As to `C=CCn1c(=O)n([C@@H]2O[C@H](CO)[C@@H](O)[C@H]2O)c2nc(N)[nH]c(=O)c21`, the Potency result is “inactive”.

Regarding `CCCCCCOC(=O)c1ccccc1O`, the Potency result was “inactive”.

Turning to `CCCC(C)C(=O)O` (stereo unspecified), the Potency result is “inactive”.

For the compound `Cc1cc(C)c(NC(=O)CN(CC(=O)O)CC(=O)O)c(C)c1Br`, the Potency entry was “inactive”.

For the compound `NS(=O)(=O)c1cc2c(cc1Cl)NC(CSCc1ccccc1)=NS2(=O)=O`, the Potency entry is “inactive”.

On to `N#CCc1ccccc1[N+](=O)[O-]`, for which the Potency entry is “inactive”.

As for `C=C(C)C(=O)OCCC(C)OC(=O)C(=C)C` (stereo unspecified), the Potency entry was “inactive”.

Consider `CO[Si](OC)(OC)OC`, for which the Potency result is “inactive”.

For `CC(C)c1cccc(O)c1`, the Potency result was “inactive”.

Take `CCCCCCCCCCC1CO1` (stereo unspecified): the Potency result is “inactive”.

For the compound `COc1cc(CCC(C)=O)ccc1O`, the Potency result is “inactive”.

Take `CC(C)CCCCCCN`: the Potency result was “inactive”.

Turning to `CCCCNc1ccccc1`, the Potency result was “inactive”.

`CC(C)(O)c1ccccc1`: the Potency result was “inactive”.

In the case of `O=C(O)/C=C/c1ccc(Cn2ccnc2)cc1`, the Potency entry is “inactive”.

On to `Cc1ccccc1C(=O)O`, for which the Potency entry is “inactive”.

The nature of a further assay: qHTS assay for small molecules that induce genotoxicity in human embryonic kidney cells expressing luciferase-tagged ATAD5 (AID 651632; active means well fitted activation curve with a large enough effect in the repeat runs; further: nearly all actives have a fitted effect of over 15% in size). The settings on record: HEK293T ATAD5-luciferase induction, 16 h; series mostly up to 83.3 µM. The gist of the method: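 Genotoxicity read-out via ATAD5-luciferase: HEK293T cells, 16 hr compound incubation at 37C, Amplite detection.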
(In qHTS, concentration-response curves come from the screen itself.)
Consider `Nc1cc(N)cc(C(=O)O)c1`, for which the Potency entry was “inactive”.

Consider `Cc1ccc(N)cc1[N+](=O)[O-]`, for which the Potency result was “inactive”.

Regarding `CC(C)(O)c1ccccc1`, the Potency entry was “inactive”.

A further assay in a line: qHTS assay for small molecule agonists of the p53 signaling pathway - cell viability (AID 651633). Further: nearly all actives have a fitted effect of over 30% in size. The settings on record: p53RE-bla HCT-116 viability, ATP luminescence, 16 h; series mostly up to 83.3 µM. A digest of the protocol: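 p53RE-bla cells, seeded at 4,000 per well and rested 5 h at 37 C/5% CO2, received compounds in DMSO for 16 h at 37 C. CellTiter-Glo was then added, and luminescence was read after 30 min at room temperature to gauge cytotoxicity.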
For `CCCCCCCCCCCl`, the Potency entry is “inactive”.

`CCC(C)OC(=O)N1CCCCC1CCO` (stereo unspecified): the Potency entry is “inactive”.

Turning to `Nc1cc(N)cc(C(=O)O)c1`, the Potency result is “inactive”.

Consider `N#CC1(O)CCCCC1`, for which the Potency entry was “inactive”.

Regarding `CCCCN(CCO)CCO`, the Potency entry is “inactive”.

With `CCCOCC(C)OCC(C)O` (stereo unspecified), the Potency result was “inactive”.

With `CCC(C(=O)NC(N)=O)c1ccccc1` (stereo unspecified), the Potency result is “inactive”.

`c1ccc(SCCSc2ccccc2)cc1`: the Potency result is “inactive”.

For the compound `CC(=O)NC(Cc1ccccc1)C(=O)O` (stereo unspecified), the Potency result is “inactive”.

In the case of `CCn1cc(C(=O)O)c(=O)c2cc(F)c(N3CCN(C)CC3)cc21`, the Potency result is “inactive”.

Take `C[C@H](O)C(=O)Nc1c(I)c(C(=O)NC(CO)CO)c(I)c(C(=O)NC(CO)CO)c1I`: the Potency entry is “inactive”.

As for `NS(=O)(=O)c1cc2c(cc1C(F)(F)F)NC(Cc1ccccc1)NS2(=O)=O` (stereo unspecified), the Potency result is “inactive”.

With `COc1cccc(Br)c1`, the Potency entry is “inactive”.

Turning to `Fc1ccccc1-c1ccccc1`, the Potency entry is “inactive”.

For the compound `C=CCn1c(=O)n([C@@H]2O[C@H](CO)[C@@H](O)[C@H]2O)c2nc(N)[nH]c(=O)c21`, the Potency entry is “inactive”.

For the compound `CCCCCCOC(=O)c1ccccc1O`, the Potency result was “inactive”.

For `CCCC(C)C(=O)O` (stereo unspecified), the Potency result was “inactive”.

For the compound `Cc1cc(C)c(NC(=O)CN(CC(=O)O)CC(=O)O)c(C)c1Br`, the Potency entry is “inactive”.

On to `NS(=O)(=O)c1cc2c(cc1Cl)NC(CSCc1ccccc1)=NS2(=O)=O`, for which the Potency entry was “inactive”.

Regarding `N#CCc1ccccc1[N+](=O)[O-]`, the Potency entry is “inactive”.

Consider `C=C(C)C(=O)OCCC(C)OC(=O)C(=C)C` (stereo unspecified), for which the Potency entry is “inactive”.

As to `Cc1ccc(N)cc1[N+](=O)[O-]`, the Potency entry is “inactive”.

For `CO[Si](OC)(OC)OC`, the Potency result is “inactive”.

Consider `CC(C)c1cccc(O)c1`, for which the Potency entry is “inactive”.

As for `CCCCCCCCCCC1CO1` (stereo unspecified), the Potency result was “inactive”.

For `COc1cc(CCC(C)=O)ccc1O`, the Potency result was “inactive”.

Regarding `CC(C)CCCCCCN`, the Potency entry is “inactive”.

As for `CCCCNc1ccccc1`, the Potency result was “inactive”.

On to `O=C(O)/C=C/c1ccc(Cn2ccnc2)cc1`, for which the Potency result was “inactive”.

As to `Cc1ccccc1C(=O)O`, the Potency result was “inactive”.

A short description of a further assay: qHTS assay for small molecules that induce genotoxicity in human embryonic kidney cells expressing luciferase-tagged ATAD5 - cell viability (AID 651634). Further: nearly all actives have a fitted effect of over 25% in size. The settings on record: HEK293T ATAD5-luc cells viability, CellTiter-Fluor, 15.5 h; series mostly up to 83.3 µM. A digest of the protocol: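 Live-cell protease activity (CellTiter-Fluor, fluorescence) indicates viability. HEK293T cells with luciferase-tagged ATAD5; 15.5 hr compound treatment at 37C.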
For `CCCCCCCCCCCl`, the Potency result is “inactive”.

For the compound `CCC(C)OC(=O)N1CCCCC1CCO` (stereo unspecified), the Potency entry is “inactive”.

Take `CO`: the Potency result is “inactive”.

In the case of `CCCCc1ccc2cccc(S(=O)(=O)O)c2c1`, the Potency entry is “inactive”.

In the case of `Nc1cc(N)cc(C(=O)O)c1`, the Potency entry is “inactive”.

Take `N#CC1(O)CCCCC1`: the Potency result was “inactive”.

On to `CCCCN(CCO)CCO`, for which the Potency result was “inactive”.

For the compound `CCCOCC(C)OCC(C)O` (stereo unspecified), the Potency result was “inactive”.

Regarding `CCC(C(=O)NC(N)=O)c1ccccc1` (stereo unspecified), the Potency result was “inactive”.

Consider `c1ccc(SCCSc2ccccc2)cc1`, for which the Potency result was “inactive”.

Consider `CC(=O)OC(C)(C)C`, for which the Potency entry is “inactive”.

As to `CC(=O)NC(Cc1ccccc1)C(=O)O` (stereo unspecified), the Potency entry was “inactive”.

`COc1cccc(OC)c1`: the Potency result is “inactive”.

As for `CCn1cc(C(=O)O)c(=O)c2cc(F)c(N3CCN(C)CC3)cc21`, the Potency result was “inactive”.

Turning to `C[C@H](O)C(=O)Nc1c(I)c(C(=O)NC(CO)CO)c(I)c(C(=O)NC(CO)CO)c1I`, the Potency entry was “inactive”.

On to `NS(=O)(=O)c1cc2c(cc1C(F)(F)F)NC(Cc1ccccc1)NS2(=O)=O` (stereo unspecified), for which the Potency entry was “inactive”.

With `COc1cccc(Br)c1`, the Potency result is “inactive”.

In the case of `Fc1ccccc1-c1ccccc1`, the Potency entry is “inactive”.

`C=CCn1c(=O)n([C@@H]2O[C@H](CO)[C@@H](O)[C@H]2O)c2nc(N)[nH]c(=O)c21`: the Potency entry was “inactive”.

`CCCCCCOC(=O)c1ccccc1O`: the Potency entry was “inactive”.

With `CCCC(C)C(=O)O` (stereo unspecified), the Potency entry is “inactive”.

As to `Cc1cc(C)c(NC(=O)CN(CC(=O)O)CC(=O)O)c(C)c1Br`, the Potency result was “inactive”.

`NS(=O)(=O)c1cc2c(cc1Cl)NC(CSCc1ccccc1)=NS2(=O)=O`: the Potency entry is “inactive”.

As to `N#CCc1ccccc1[N+](=O)[O-]`, the Potency result was “inactive”.

`C=C(C)C(=O)OCCC(C)OC(=O)C(=C)C` (stereo unspecified): the Potency entry was “inactive”.

With `Cc1ccc(N)cc1[N+](=O)[O-]`, the Potency result was “inactive”.

For `CO[Si](OC)(OC)OC`, the Potency entry was “inactive”.

Take `CC(C)c1cccc(O)c1`: the Potency entry was “inactive”.

Take `CCCCCCCCCCC1CO1` (stereo unspecified): the Potency entry is “inactive”.

Turning to `COc1cc(CCC(C)=O)ccc1O`, the Potency entry was “inactive”.

`CC(C)CCCCCCN`: the Potency entry is “inactive”.

Consider `CCCCNc1ccccc1`, for which the Potency result was “inactive”.

Consider `CC(C)(O)c1ccccc1`, for which the Potency entry was “inactive”.

Take `O=C(O)/C=C/c1ccc(Cn2ccnc2)cc1`: the Potency result is “inactive”.

As for `Cc1ccccc1C(=O)O`, the Potency result was “inactive”.
